This note sets out measurements from PubChem BioAssay (NCI).

Compounds without any hit were thinned out: in the full panel of roughly 83,000, 20% have a hit.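 A percent growth of 40 corresponds to 60% growth inhibition; 0 means no net growth; -100 means all cells died. Active threshold: below 10.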 A number with no mark means an inactive call. The source made the active and inactive calls.

Experiment in all cases: NCI-60 one-dose screen, 48 h (100 = growth as untreated, 0 = no growth, -100 = all killed)
Holding throughout (settings): 10 µM unless noted

In experiment [1] the test system is SR leukemia.
For experiment [2], the system named is RPMI-8226 leukemia.
The test system of experiment [3] is OVCAR-8 ovarian.
For experiment [4], the system named is OVCAR-5 ovarian.
The subject of experiment [5] is OVCAR-4 ovarian.
Experiment [6] relates to SK-OV-3 ovarian.
For experiment [7], the system named is IGROV1 ovarian.
Experiment [8] concerns OVCAR-3 ovarian.
Experiment [9] concerns HS 578T breast.
In experiment [10] the test system is NCI/ADR-RES ovarian.

As to `CCCCN(CCCC)CCc1c(C)cc(C)c(CCN(CCCC)CCCC)c1O`, the growth in experiment [1] is 25.8%; in [2], 1.92% (active); in [3] it was 47.5%; in experiment [4], 45.6%; in experiment [5], 30.8%; in experiment [6], 25.5%. Moreover, the growth in [7] was 32.9%; in [8], 14.7%; in [9] it was 58.3%; in experiment [10], 75.7%.
On to `O=S(=O)(NCCNc1nccc(-c2c(-c3ccc(F)c(O)c3)nc3sccn23)n1)c1ccccc1`, for which the growth in experiment [1] is 35.8%; in experiment [2] it was 41%; in experiment [3], 67.6%; in [4], 115%; in [5] it was 92.8%; in [6], 85.9%. The growth is 68.9% in [7], 81.6% in experiment [8], 82.1% in experiment [9] and 106% in experiment [10].
`O=C(Nc1cccc(C2=NCCN2)c1)c1ccc(OCCCOc2ccc(C(=O)Nc3cccc(C4=NCCN4)c3)cc2)cc1`: the growth in experiment [1] was 11.9%; in experiment [2], -3.7% (active); in [3], 55%; in [4], 24.8%; in experiment [5] it was 13.2%; in experiment [6], 31.6%. Moreover, the growth in experiment [7] was -40.2% (active); in [8], 5.65% (active); in experiment [9] it was 35.6%; in experiment [10], 104%.
On to `O=c1[nH]nc(-c2ccc(Cl)cc2)cc1Cc1cccc([N+](=O)[O-])c1`, for which the growth in experiment [1] is -44.9% (active); in experiment [2], 51.6%; in experiment [3], 101%; in experiment [4], 107%; in experiment [5], 80%; in experiment [6], 88.8%. Also, the growth in [7] is 82.4%; in experiment [8] it was 101%; in experiment [9], 49.1%; in experiment [10], 101%.
As for `O=CNc1cc(Cl)cc(Cl)c1`, the growth in experiment [1] was 90.3%; in experiment [2] it was 99.1%; in [3], 99.8%; in experiment [4], 97.5%; in experiment [5] it was 113%; in experiment [6] it was 115%. The growth in experiment [7] was 103%; in experiment [8], 123%; in [9], 111%; in experiment [10], 108%.
In the case of `C=Cc1cc[n+](CCCCCCCCCCCC)cc1`, the growth in [1] was 97.2%; in [2] it was 104%; in experiment [3], 112%; in experiment [4], 108%; in experiment [5], 133%; in [6], 144%. Besides, the growth is 104% in [7], 110% in experiment [8], 108% in [9] and 106% in experiment [10].
Take `CCOc1ccc(/C=N/Nc2cc(C)nc3ccc(Cl)cc23)cc1`: the growth is -9.13% (active) in experiment [1]; -1.34% (active) in experiment [2]; 45.2% in [3]; 79.2% in [4]; 56.8% in experiment [5]; 84.1% in experiment [6]. Moreover, the growth is 45.4% in experiment [7], -16.3% (active) in [8], 92.3% in [9] and 45.9% in [10].
`O=S(=O)(NCCNc1nccc(-c2c(-c3ccc(F)c(O)c3)nc3occn23)n1)c1ccccc1`: the growth in experiment [1] is 20.2%; in experiment [2] it was 33.7%; in experiment [3], 53.7%; in experiment [4], 101%; in experiment [5], 85.8%; in [6], 68.6%. The growth in experiment [7] is 43.9%; in experiment [8] it was 77.1%; in experiment [9], 54.4%; in experiment [10], 109%.
Take `O=C1CCC(NC(=S)Nc2ccccc2)N1` (stereo not given): the growth in experiment [1] is 93.8%; in experiment [2], 101%; in experiment [3], 107%; in experiment [4] it was 111%; in experiment [5], 107%; in experiment [6], 117%. The growth in [7] is 102%; in experiment [8], 106%; in [9] it was 105%; in experiment [10] it was 96.9%.
Regarding `O=C1CCCN1c1cccc2cccnc12`, the growth in experiment [1] is 101%; in [2] it was 102%; in experiment [3], 103%; in experiment [4], 109%; in [5], 110%; in [6], 114%. In addition, the growth was 107% in experiment [7], 110% in [8], 97.3% in experiment [9] and 99.3% in [10].
Consider `COc1nc(N)nc(-n2c(-c3ccc(C)cc3)nc3ccccc32)c1NCc1ccc(C)cc1`, for which the growth in experiment [1] is 80.5%; in experiment [2], 81.2%; in experiment [3] it was 94.1%; in experiment [4], 88.5%; in experiment [5], 95%; in experiment [6], 110%. Further, the growth in experiment [7] is 80.1%; in experiment [8] it was 111%; in experiment [9], 83.6%; in experiment [10], 90.1%.
For the compound `Cn1c(COC(=O)N2CCCCC2)nc2c(N3CCOCC3)nc(-c3ccccc3)nc21`, the growth in experiment [1] was 0.966% (active); in [2], -29.5% (active); in experiment [3] it was -6.61% (active); in experiment [4], -79.8% (active); in experiment [5] it was -78.4% (active); in experiment [6] it was 60.2%. The growth was -80.6% (active) in [7], -85.3% (active) in [8], -36.1% (active) in [9] and -8.64% (active) in experiment [10].
As to `CCNC(=S)NNC(=O)c1cc2ccc1CCc1ccc(cc1)CC2`, the growth was 101% in experiment [1]; 102% in experiment [2]; 102% in experiment [3]; 96.2% in experiment [4]; 106% in experiment [5]; 123% in experiment [6]. In addition, the growth was 103% in experiment [7], 98.6% in [8], 102% in experiment [9] and 101% in [10].
